According to the supplement of paper PMC10849652:
The full data set covers some 8,800 targets. This sample favours those with a hit. About 0.5% of all pairs of compound and target were hits.

Tests used:
Assay in all cases: log2 fold change, soluble protein after heating vs DMSO (PISA); higher = thermal stabilisation; K562 lysate, 10 uM; active = over 0.2 and 3.5 SD of the protein, either way, in both replicates (recomputed)
[1] = compound: C#Cc1cccc(Nc2ncnc3cc(OCCOC)c(OCCOC)cc23)c1 [erlotinib]
Method in brief: (§1)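 Following dounce homogenisation of K562 pellets in PBS pH 7.4 with 1 mM MgCl2, crude extract at 1 mg/mL protein was incubated for 30 min with 10 μM compound. Aliquots were then heated for 3 min over 48°C-58°C and pooled, NP-40 was added to 0.5% at 4°C, and soluble protein was recovered as the supernatant at 21,000xg for 90 min. Channel-sum-equalised TMTpro 16plex LC-MS/MS quantified this protein. Each value, from duplicates, is a log-two fold change in thermal stability relative to solvent controls.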

[2] = compound: C/C(=N\NC(=O)C1=CC(=CC=C1)S(=O)(=O)N2CCOCC2)/C3=C(C=CC(=C3)Cl)O
Method in brief: as §1

[3] = compound: C1=CC(=CC=C1C2=NC3=C(N2)C=C(C=C3)C(=O)N)OC4=CC=C(C=C4)Cl
Method in brief: as §1

[4] = compound: C1=CC2=C(C=CC(=C2)/C=C\3/C(=O)NC(=NCC4=CC=CS4)S3)N=C1
Method in brief: as §1

[5] = compound: C1=CC2=NC=CN=C2C=C1/C=C/3\C(=O)NC(=O)S3
Method in brief: as §1

[6] = compound: C1=CC=C(C=C1)C2=NC(=C(N2)C3=CC=NC=C3)C4=CC(=C(C=C4)Cl)O
Method in brief: as §1

[7] = compound: C1=CC=C2C(=C1)C3=NNC4=CC=CC(=C43)C2=O
Method in brief: as §1

[8] = compound: C1CCN(C1)C(=O)NC2=CC=CC(=C2)NC3=NC=C(C(=N3)NCCC4=CN=CN4)Br
Method in brief: as §1

[9] = compound: C1CN(CCC1(CC2=CC=C(C=C2)Cl)N)C3=NC=NC4=C3C=CN4
Method in brief: as §1

[10] = compound: C1COCCN1CCN2C3=CC=CC=C3N=C2NC(=O)C4=CC(=CC=C4)[N+](=O)[O-] [IRAK-1-4 Inhibitor I]
Method in brief: as §1

[11] = compound: C=CC(=O)N1CCC[C@@H](n2nc(-c3ccc(Oc4ccccc4)cc3)c3c(N)ncnc32)C1 [ibrutinib]
Method in brief: as §1

[12] = compound: CC(=O)c1cnc2ccc(-c3cc(Cl)c(O)c(Cl)c3)nc2c1N[C@H]1CC[C@H](CN(C)C)CC1
Method in brief: as §1

[13] = compound: CC(C)(C)Cn1c(N)nc2ccc(-c3[nH]c(C(C)(C)C)nc3-c3ccc(F)cc3)nc21 [ralimetinib]
Method in brief: as §1

[14] = compound: CC(C)(O)CC(=O)NCCn1ccc2ncnc(Nc3ccc(Oc4cccc(C(F)(F)F)c4)c(Cl)c3)c21
Method in brief: as §1

[15] = compound: CC(C)C1=C2N=C(C=C(N2N=C1)NCC3=CC=CC=C3)NCCCCCCN
Method in brief: as §1

[16] = compound: CC1=C(C(CC(=O)N1)C2=CC=C(C=C2)C(F)(F)F)C(=O)NC3=C(C=C4C(=C3)C=NN4)F
Method in brief: as §1

[17] = compound: CC1=C(C2=C(C=C1)C(=O)C3=CC=CC=C3N2CCCN)C
Method in brief: as §1

[18] = compound: CC1=C(C=C(C=C1)NC(=O)C2=CC(=CC=C2)C(C)(C)C#N)NC3=CC4=C(C=C3)N=CN(C4=O)C
Method in brief: as §1

[19] = compound: CC1=C(C=C(C=C1)NC(=O)C2=CC(=CC=C2)N(C)C)NC(=O)C3=CC=C(C=C3)O
Method in brief: as §1

[20] = compound: CC1=CC=C(C=C1)SC2=C3C=C(SC3=CN=C2)C(=O)N
Method in brief: as §1

Measured: log2 fold change

HNRNPM (UniProt P52272)
Sequence of UniProt P52272 (P52272 whole entry, looked up): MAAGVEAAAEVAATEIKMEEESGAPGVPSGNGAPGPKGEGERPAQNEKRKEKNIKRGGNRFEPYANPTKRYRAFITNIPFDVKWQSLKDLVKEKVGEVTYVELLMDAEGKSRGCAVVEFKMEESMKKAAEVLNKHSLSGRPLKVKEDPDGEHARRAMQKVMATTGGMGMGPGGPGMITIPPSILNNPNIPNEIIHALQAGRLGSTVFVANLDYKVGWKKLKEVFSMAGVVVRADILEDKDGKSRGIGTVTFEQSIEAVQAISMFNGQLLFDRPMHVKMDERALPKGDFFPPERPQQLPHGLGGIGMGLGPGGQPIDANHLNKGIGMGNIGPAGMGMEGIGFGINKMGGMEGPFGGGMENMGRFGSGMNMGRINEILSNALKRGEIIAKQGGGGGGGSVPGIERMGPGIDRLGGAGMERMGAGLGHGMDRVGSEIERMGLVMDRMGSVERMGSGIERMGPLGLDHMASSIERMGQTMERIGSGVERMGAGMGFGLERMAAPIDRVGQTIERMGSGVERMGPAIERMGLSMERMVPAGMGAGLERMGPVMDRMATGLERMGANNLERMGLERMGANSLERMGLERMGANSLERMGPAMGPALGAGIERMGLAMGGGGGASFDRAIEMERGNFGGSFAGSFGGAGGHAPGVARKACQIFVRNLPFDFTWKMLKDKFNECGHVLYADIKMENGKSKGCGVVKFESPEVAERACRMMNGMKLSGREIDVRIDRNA
inactive: [1] -0.015 | [2] -0.046 | [3] 0.004 | [4] -0.022 | [5] 0.051 | [6] -0.036 | [7] -0.039 | [8] -0.022 | [9] -0.003 | [10] 0.005 | [11] -0.031 | [12] 0.024 | [13] 0.034 | [14] -0.048 | [15] 0.02 | [16] 0.051 | [17] 0.062 | [18] -0.183 | [19] 0.021 | [20] 0.007

GLUD2 (UniProt P49448)
Sequence of UniProt P49448 (P49448 whole entry, looked up): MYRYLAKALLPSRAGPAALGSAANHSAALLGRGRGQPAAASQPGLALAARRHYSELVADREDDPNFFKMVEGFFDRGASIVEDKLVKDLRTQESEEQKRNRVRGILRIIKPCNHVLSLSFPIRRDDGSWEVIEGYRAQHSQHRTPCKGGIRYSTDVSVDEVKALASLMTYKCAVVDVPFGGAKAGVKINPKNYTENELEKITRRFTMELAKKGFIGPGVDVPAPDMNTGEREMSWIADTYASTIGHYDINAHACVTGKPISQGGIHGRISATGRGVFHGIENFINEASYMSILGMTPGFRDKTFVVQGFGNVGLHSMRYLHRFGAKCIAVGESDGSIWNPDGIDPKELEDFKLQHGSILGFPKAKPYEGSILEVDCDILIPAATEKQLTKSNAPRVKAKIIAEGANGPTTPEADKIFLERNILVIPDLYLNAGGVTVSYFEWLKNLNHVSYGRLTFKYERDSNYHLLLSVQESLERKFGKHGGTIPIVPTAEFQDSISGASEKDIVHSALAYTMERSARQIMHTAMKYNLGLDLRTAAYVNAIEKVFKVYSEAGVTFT
inactive: [1] -0.017 | [2] -0.016 | [3] -0.053 | [4] 0.028 | [5] -0.057 | [6] -0.014 | [7] -0.09 | [8] -0.119 | [9] 0.029 | [10] 0.113 | [11] -0.063 | [12] 0.063 | [13] 0.02 | [14] -0.043 | [15] -0.012 | [16] 0.018 | [17] -0.028 | [18] 0.061 | [19] 0.001 | [20] 0.033

GTF2A1 (UniProt P52655)
Sequence of UniProt P52655 (P52655 whole entry, looked up): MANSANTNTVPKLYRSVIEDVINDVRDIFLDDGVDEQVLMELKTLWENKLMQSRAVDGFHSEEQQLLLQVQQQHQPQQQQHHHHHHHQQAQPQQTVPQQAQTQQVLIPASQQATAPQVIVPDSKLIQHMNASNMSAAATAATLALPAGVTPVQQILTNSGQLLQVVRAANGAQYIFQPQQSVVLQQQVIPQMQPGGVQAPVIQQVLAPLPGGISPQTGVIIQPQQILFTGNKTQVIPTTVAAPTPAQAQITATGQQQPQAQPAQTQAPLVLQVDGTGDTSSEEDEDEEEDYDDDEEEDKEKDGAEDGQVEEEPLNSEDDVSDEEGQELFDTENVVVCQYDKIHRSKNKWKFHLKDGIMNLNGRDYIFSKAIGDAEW
inactive: [1] 0.031 | [2] -0.008 | [3] 0.015 | [4] 0.026 | [5] -0.01 | [6] -0.038 | [7] -0.061 | [8] -0.04 | [9] -0.01 | [10] 0.033 | [11] -0.009 | [12] -0.046 | [13] 0.015 | [14] -0.016 | [15] -0.036 | [16] -0.069 | [17] -0.021 | [18] -0.013 | [19] 0.008 | [20] -0.014

HEATR3 (UniProt Q7Z4Q2)
inactive: [1] 0.002 | [2] 0.029 | [3] -0.064 | [4] -0.015 | [5] 0.02 | [6] -0.022 | [7] -0.052 | [8] -0.002 | [9] 0.006 | [10] -0.001 | [11] 0.026 | [12] -0.008 | [13] 0.037 | [14] -0.048 | [15] -0.01 | [16] -0.001 | [17] -0.015 | [18] 0.004 | [19] -0.027 | [20] 0.023

IARS (UniProt P41252)
inactive: [1] 0.022 | [2] 0.061 | [3] -0.011 | [4] 0.013 | [5] 0.02 | [6] 0.006 | [7] -0.035 | [8] 0.006 | [9] 0.01 | [10] -0.006 | [11] -0.015 | [12] -0.001 | [13] 0.037 | [14] 0.035 | [15] 0.029 | [16] -0.016 | [17] 0.012 | [18] -0.04 | [19] 0.05 | [20] 0.029

HECTD4 (UniProt J3KPF0)
inactive: [1] 0.076 | [2] -0.002 | [3] 0.035 | [4] -0.125 | [5] -0.02 | [6] 0.024 | [7] -0.055 | [8] -0.027 | [9] 0.01 | [10] -0.009 | [11] 0.017 | [12] -0.024 | [13] 0.001 | [14] 0.007 | [15] -0.032 | [16] -0.028 | [17] -0.036 | [18] 0.032 | [19] 0.021 | [20] 0.009

IL18R1 (UniProt Q13478)
inactive: [1] -0.029 | [2] -0.493 | [3] -0.136 | [4] 0.147 | [5] 0.041 | [6] 0.152 | [7] 0.079 | [8] -0.155 | [9] 0.058 | [10] -0.043 | [11] -0.177 | [12] 0.117 | [13] -0.261 | [14] -0.463 | [15] 0.053 | [16] -0.066 | [17] -0.031 | [18] 0.061 | [19] 0.15 | [20] 0.097

HMGCL (UniProt P35914)
Sequence of UniProt P35914 (P35914 whole entry, looked up): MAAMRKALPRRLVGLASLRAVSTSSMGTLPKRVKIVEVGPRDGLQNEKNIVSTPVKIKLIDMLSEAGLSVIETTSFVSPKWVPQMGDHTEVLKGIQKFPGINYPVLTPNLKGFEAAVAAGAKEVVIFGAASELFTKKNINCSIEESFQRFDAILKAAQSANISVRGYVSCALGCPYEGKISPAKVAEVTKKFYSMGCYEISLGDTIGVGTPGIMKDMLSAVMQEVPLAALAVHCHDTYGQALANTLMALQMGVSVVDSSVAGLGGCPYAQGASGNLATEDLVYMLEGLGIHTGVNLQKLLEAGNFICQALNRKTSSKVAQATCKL
inactive: [1] 0.002 | [2] -0.089 | [3] 0.032 | [4] -0.016 | [5] -0.047 | [6] -0.005 | [7] -0.035 | [8] 0.005 | [9] 0.008 | [10] 0.024 | [11] 0.037 | [12] 0.008 | [13] 0.026 | [14] -0.016 | [15] -0.018 | [16] 0.001 | [17] -0.019 | [18] -0.009 | [19] 0.022 | [20] -0.014

HK2 (UniProt P52789)
Sequence of UniProt P52789 (P52789 whole entry, looked up): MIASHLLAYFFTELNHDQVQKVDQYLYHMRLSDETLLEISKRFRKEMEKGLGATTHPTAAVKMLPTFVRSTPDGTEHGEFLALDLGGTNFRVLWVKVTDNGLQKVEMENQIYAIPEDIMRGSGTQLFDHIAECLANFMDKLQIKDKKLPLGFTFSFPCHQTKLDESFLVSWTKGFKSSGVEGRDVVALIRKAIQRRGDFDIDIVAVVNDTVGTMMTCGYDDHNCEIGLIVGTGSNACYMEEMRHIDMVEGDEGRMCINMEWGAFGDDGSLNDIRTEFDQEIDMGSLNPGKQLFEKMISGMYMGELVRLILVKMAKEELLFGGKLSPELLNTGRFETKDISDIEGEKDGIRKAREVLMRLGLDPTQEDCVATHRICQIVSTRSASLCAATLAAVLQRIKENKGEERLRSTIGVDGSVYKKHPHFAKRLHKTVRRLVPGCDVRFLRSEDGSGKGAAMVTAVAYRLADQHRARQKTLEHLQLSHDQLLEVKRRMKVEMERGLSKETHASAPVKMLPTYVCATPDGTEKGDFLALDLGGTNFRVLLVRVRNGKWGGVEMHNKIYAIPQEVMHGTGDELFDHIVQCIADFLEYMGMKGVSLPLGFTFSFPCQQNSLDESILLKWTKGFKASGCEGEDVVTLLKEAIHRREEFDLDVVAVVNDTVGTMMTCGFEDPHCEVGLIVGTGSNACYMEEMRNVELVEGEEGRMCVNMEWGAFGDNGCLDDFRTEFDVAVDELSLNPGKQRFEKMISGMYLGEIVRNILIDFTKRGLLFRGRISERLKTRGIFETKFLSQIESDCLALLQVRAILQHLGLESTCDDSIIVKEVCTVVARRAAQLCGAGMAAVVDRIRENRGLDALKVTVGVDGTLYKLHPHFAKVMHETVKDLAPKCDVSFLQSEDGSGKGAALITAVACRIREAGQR
inactive: [1] 0.013 | [2] 0.007 | [3] -0.045 | [4] 0.019 | [5] -0.01 | [6] 0.026 | [7] -0.027 | [8] -0.016 | [9] 0.004 | [10] -0.002 | [11] 0.021 | [12] -0.005 | [13] 0.019 | [14] 0.006 | [15] -0.029 | [16] -0.007 | [17] 0.006 | [18] 0.008 | [19] 0.002 | [20] 0.011

ITPKA (UniProt P23677)
inactive: [1] 0.021 | [2] -0.042 | [3] 0.041 | [4] 0.043 | [5] 0.006 | [6] 0.046 | [7] 0.006 | [8] -0.07 | [9] 0.011 | [10] -0.013 | [11] 0.043 | [12] -0.009 | [13] 0.007 | [14] -0.044 | [15] 0.011 | [16] 0.023 | [17] 0.002 | [18] -0.012 | [19] 0.022 | [20] 0.026

KDM6A (UniProt O15550)
Sequence of UniProt O15550 (O15550 whole entry, looked up): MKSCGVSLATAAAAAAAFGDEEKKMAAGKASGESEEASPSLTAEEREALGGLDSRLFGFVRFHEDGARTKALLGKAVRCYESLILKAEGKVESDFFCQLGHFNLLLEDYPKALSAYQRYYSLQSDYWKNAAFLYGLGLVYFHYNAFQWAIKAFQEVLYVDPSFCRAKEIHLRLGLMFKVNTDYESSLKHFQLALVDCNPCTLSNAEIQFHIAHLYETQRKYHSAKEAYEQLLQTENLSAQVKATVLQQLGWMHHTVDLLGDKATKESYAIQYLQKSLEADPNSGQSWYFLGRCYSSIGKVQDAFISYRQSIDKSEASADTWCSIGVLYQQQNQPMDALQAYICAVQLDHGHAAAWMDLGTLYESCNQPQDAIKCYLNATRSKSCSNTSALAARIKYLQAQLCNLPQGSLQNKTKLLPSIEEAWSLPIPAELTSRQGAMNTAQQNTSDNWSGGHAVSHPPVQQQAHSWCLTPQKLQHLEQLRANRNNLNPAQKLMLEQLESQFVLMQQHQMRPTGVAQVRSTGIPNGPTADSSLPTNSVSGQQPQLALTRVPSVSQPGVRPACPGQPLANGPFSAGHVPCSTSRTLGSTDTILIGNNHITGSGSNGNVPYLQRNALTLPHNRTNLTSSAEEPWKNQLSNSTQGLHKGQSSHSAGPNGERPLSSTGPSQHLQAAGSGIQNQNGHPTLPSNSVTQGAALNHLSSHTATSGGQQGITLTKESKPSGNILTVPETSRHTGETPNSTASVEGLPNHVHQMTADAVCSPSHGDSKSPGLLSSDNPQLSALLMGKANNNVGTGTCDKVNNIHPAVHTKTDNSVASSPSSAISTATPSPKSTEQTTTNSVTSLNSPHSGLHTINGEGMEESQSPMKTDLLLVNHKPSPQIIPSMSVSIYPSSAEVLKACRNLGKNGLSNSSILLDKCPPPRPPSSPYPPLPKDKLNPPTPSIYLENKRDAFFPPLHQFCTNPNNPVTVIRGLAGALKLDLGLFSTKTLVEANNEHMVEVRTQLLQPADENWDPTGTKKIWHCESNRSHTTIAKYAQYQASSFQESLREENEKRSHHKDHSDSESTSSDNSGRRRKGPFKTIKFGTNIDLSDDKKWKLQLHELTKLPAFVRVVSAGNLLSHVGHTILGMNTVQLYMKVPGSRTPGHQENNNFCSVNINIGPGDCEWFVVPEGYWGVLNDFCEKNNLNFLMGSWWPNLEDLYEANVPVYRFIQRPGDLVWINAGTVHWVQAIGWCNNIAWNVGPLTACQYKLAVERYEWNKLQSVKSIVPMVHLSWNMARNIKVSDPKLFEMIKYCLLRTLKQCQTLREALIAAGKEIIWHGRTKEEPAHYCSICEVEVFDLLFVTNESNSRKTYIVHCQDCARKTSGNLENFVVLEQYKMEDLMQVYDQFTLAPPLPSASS
inactive: [1] -0.022 | [2] -0.039 | [3] 0.061 | [4] 0 | [5] 0.006 | [6] 0.023 | [7] -0.064 | [8] 0.004 | [9] 0.045 | [10] 0.017 | [11] -0.007 | [12] 0.012 | [13] 0.003 | [14] -0.028 | [15] 0.025 | [16] -0.007 | [17] -0.065 | [18] 0.009 | [19] -0.004 | [20] 0.022

HEATR6 (UniProt Q6AI08)
inactive: [1] -0.033 | [2] 0.024 | [3] -0.002 | [4] 0.022 | [5] 0.085 | [6] -0.006 | [7] -0.026 | [8] -0.03 | [9] -0.007 | [10] -0.028 | [11] 0.045 | [12] -0.036 | [13] 0.064 | [14] -0.031 | [15] -0.051 | [16] 0.033 | [17] -0.069 | [18] -0.004 | [19] 0.083 | [20] -0.009

HDAC1 (UniProt Q13547)
Sequence of UniProt Q13547 (Q13547 whole entry, looked up): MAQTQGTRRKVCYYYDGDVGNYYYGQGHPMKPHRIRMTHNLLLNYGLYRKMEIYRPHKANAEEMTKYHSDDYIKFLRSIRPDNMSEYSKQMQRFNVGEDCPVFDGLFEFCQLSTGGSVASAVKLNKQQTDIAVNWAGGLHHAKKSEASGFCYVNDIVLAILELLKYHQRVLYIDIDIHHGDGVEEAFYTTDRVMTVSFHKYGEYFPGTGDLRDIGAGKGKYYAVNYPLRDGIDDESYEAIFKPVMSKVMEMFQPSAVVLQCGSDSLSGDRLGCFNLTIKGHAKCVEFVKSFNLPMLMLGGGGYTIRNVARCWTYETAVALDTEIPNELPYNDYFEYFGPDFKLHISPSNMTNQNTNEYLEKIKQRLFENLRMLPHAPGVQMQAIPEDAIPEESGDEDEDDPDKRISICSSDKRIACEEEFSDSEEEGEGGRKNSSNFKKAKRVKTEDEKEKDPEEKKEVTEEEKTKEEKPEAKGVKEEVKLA
inactive: [1] 0 | [2] -0.046 | [3] -0.012 | [4] 0.015 | [5] 0.003 | [6] -0.013 | [7] -0.024 | [8] -0.014 | [9] -0.036 | [10] -0.043 | [11] -0.026 | [12] -0.001 | [13] 0.031 | [14] 0.01 | [15] -0.001 | [16] 0.001 | [17] -0.008 | [18] -0.022 | [19] 0.008 | [20] 0.011

HMGB2 (UniProt P26583)
Sequence of UniProt P26583 (P26583 whole entry, looked up): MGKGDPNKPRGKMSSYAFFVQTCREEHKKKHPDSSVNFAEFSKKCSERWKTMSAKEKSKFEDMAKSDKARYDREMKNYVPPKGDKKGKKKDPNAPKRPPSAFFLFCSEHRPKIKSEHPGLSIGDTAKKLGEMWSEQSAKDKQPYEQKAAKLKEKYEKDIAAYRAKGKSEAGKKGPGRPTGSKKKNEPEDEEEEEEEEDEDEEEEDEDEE
inactive: [1] -0.007 | [2] 0.039 | [3] 0.007 | [4] 0.008 | [5] -0.017 | [6] 0.046 | [7] 0.013 | [8] 0.014 | [9] -0.008 | [10] -0.026 | [11] -0.038 | [12] 0.012 | [13] -0.034 | [14] 0.026 | [15] 0.014 | [16] -0.013 | [17] -0.001 | [18] -0.035 | [19] 0.015 | [20] -0.004

GSTCD (UniProt Q8NEC7)
inactive: [1] 0.041 | [2] -0.017 | [3] -0.037 | [4] 0.033 | [5] -0.027 | [6] 0.012 | [7] -0.021 | [8] -0.028 | [9] 0.005 | [10] -0.055 | [11] 0.057 | [12] -0.01 | [13] 0.033 | [14] -0.023 | [15] -0.038 | [16] 0.044 | [17] -0.04 | [18] 0.051 | [19] -0.003 | [20] 0.011

HK1 isoform 2 (UniProt P19367)
inactive: [1] -0.027 | [2] -0.006 | [3] 0.009 | [4] 0.006 | [5] 0.007 | [6] 0.007 | [7] -0.006 | [8] 0.001 | [9] 0.014 | [10] -0.002 | [11] -0.007 | [12] 0.005 | [13] -0.008 | [14] 0.021 | [15] -0.029 | [16] -0.029 | [17] 0.025 | [18] 0.023 | [19] 0.016 | [20] 0.008
